Assay outcomes: PubChem, several laboratories
Hits are enriched below; roughly 2.1% of the tested compounds scored in any of these assays.
BaF3 parental: parental Ba/F3 viability inhibition as JAK2V617F counter-screen. CellTiter-Glo ATP luminescence. inhibition, % at 5.6 µM. 220,000 tested, 1.1% active. AID 1486;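 active means inhibition above a per-campaign cutoff, the mean inhibition of all tested compounds plus 3 SD, cut at about 27% in these data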;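 further: 0% = DMSO wells and 100% = JAK Inhibitor I control wells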
APP 5UTR inh: APP translation inhibition | AID 1285 | SH-SY5Y APP 5'UTR-luciferase reporter, luminescence | inhibition, % at 2 µM | 190,000 tested, 0.82% active;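 active means inhibition above a set limit, derived from the sample mean plus 3 SD, cut at about 45% in these data; inconclusive means one replicate passes the limit while the other fails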
Ba/F3 V617F tox: lowers viability of Ba/F3 cells expressing EpoR and JAK2V617F; ATP luminescence; inhibition, % at 5.6 µM; 220,000 tested, 1.1% active;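 active means inhibition above the campaign mean plus 3 SD over all tested compounds, cut at about 24% in these data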;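 further: cytokine-independent growth of Ba/F3 cells driven by EpoR plus mutant JAK2; 0% = DMSO-treated cells and 100% = JAK inhibitor I control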
KLF5 inh: kruppel-like factor 5 inhibition | AID 1700 | DLD-1 KLF5 promoter-luciferase reporter, luminescence | 290,000 tested, 0.23% active | inhibition, % at 5 µM;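 active means inhibition above a per-plate limit of that plate's mean compound inhibition plus 3 SD, cut at about 60% in these data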;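 further: 0% = DMSO wells and 100% = LY294002 at 200 µM; higher means less KLF5 promoter-driven luciferase light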
IEC-6 tox: IEC-6 cytotoxicity, counter-screen for KLF5 inhibitors. luminescence viability. inhibition, % at 5 µM. 290,000 tested, 0.78% active. AID 1825; in the data active means inhibition above about 22%;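 further: 0% = plate median of test compound wells and 100% = cytotoxic reference compound wells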
aSyn UTR inh: MLPCN primary screen, SNCA 5' untranslated region. alpha-synuclein 5'UTR reporter, inhibitor activity. inhibition, % (tested at 7.5 µM). 300,000 tested, 0.82% active. AID 1813; in the data active means inhibition above about 60%; inconclusive means no clear call, values can overlap the other calls;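 further: H4 neuroglioblastoma cells stably carrying SNCA 5'UTR luciferase fusion; 0% = DMSO wells and 100% = positive control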
* marks the source's active call; other numbers are inactive results; ? = inconclusive; . = not tested or not shown.

SMILES	BaF3 parental	APP 5UTR inh	Ba/F3 V617F tox	KLF5 inh	IEC-6 tox	aSyn UTR inh
Cc1cc2oc(=O)cc(CN3CCCCC3C)c2cc1Cl (centres undefined)	.	.	.	-16.5	-2.4	34.1
O=C(O)/C=C\C(=O)Nc1ccccc1C#Cc1ccccc1	12.5	-72.9	10.3	-93.6	-4.6	-86.8
O=C(CNC(=O)c1ccccc1Br)N/N=C/c1ccco1	.	.	.	-26.3	-2.3	2.9
O=C(c1cccc(-c2ccccc2F)c1)N1CC[C@@H](N2CCC(O)CC2)[C@H](O)C1	.	.	.	-1.2	0.4	3.6
COC(=O)c1ccc(Oc2cc(C)nc(SC)n2)cc1	4.8	86.4*	0.7	12.3	7.0	27.5
C=CCc1cc(Cl)ccc1OCCNCCCOC	91.5*	-0.5	3.7	-25.9	-6.5	23.7
CCOc1ccccc1NC(=O)C(=O)N/N=C/c1cc(Br)ccc1O	4.3	59.1*	-1.0	-22.5	7.5	51.3
Cc1ccc(/C=N\NC(=O)c2ccc3c(c2)OCO3)o1	.	.	.	-59.2	-6.4	-80.6
CCn1c(C)c(P(c2ccccc2)c2ccccc2)[n+]2ccccc12	70.0*	6.7	68.7*	-4.9	-0.9	16.5
Cc1ccccc1CN1C(=O)c2ccccc2S1(=O)=O	.	.	.	-16.2	-0.8	-17.8
Cn1ncc(C(=O)N=S(C)(=O)c2ccccc2)c1[N+](=O)[O-] (centres undefined)	-2.8	.	-2.4	0.3	-9.2	-42.5
Cn1nnnc1Sc1ncnc2scc(-c3ccccc3)c12	-6.5	7.8	-2.3	-11.4	14.2	-59.1
Cc1cc(-n2c(C)cc(C(=O)CCl)c2C)no1	7.4	13.0	4.3	-15.3	-6.0	118.8*
CC(C)CC(=O)N1CCN(Cc2ccc(Cl)cc2)CC1	.	.	.	-26.8	5.1	10.5
Cc1nn(C)c(C(=O)N/N=C/c2ccc(-c3ccccc3)cc2)c1Cl	.	.	.	5.1	-5.9	-27.8
COCCn1c(C)cc(C(=O)COC(=O)c2cccc(O)c2)c1C	-0.8	.	-4.1	27.8	2.6	67.4*
COc1cc(OC)c(S(=O)(=O)NC(C)C)cc1S(=O)(=O)NC(C)C	3.9	-4.1	-1.5	-2.7	-8.6	-0.1
Cc1scc(C(=O)N/N=C/c2ccco2)c1C	-1.9	-71.8	-1.0	-3.4	-4.9	-86.4
COc1cc(C(=O)N(C)CCOc2ccccc2)ccc1OCC(=O)Nc1cccc(C(F)(F)F)c1	.	.	.	.	.	-5.7
O=C(CNC(=O)c1cccc(F)c1)N/N=C/c1cc(Br)ccc1OC(=O)/C=C/c1ccco1	6.1	52.5*	-0.6	-3.4	8.7	57.5
Fc1ccc(-c2csc(-c3cccnc3)n2)cc1F	.	.	.	-41.1	4.2	-50.7
COC(=O)CS(=O)(=O)c1cc(Br)cc2c1N(C(C)=O)CC2	92.7*	1.8	1.7	1.4	1.9	-17.2
O=c1oc2ccccc2c(Nc2cccc3ccccc23)c1[N+](=O)[O-]	5.9	1.3	0.2	20.2	10.0	18.2
CCOCC(=O)Nc1ccc2c(c1)N(S(=O)(=O)c1cccs1)CCC2	.	.	.	.	.	-9.2
N/C(=N\OC(=O)c1ccc(Cl)cc1)c1ccccn1	9.2	-185.4	7.1	55.7	9.0	62.5*
SMILES	BaF3 parental	APP 5UTR inh	Ba/F3 V617F tox	KLF5 inh	IEC-6 tox	aSyn UTR inh
O=C(NNC(=O)C1[C@H]2CCCC[C@@H]12)Nc1cccc2ccccc12 (some centres undefined)	-2.5	.	-4.5	0.1	2.4	1.1
Oc1[nH]c(N=C2N=c3ccccc3=N2)c2ccccc12	6.3	.	21.0	-81.0	77.0*	-59.8
CC(C)(C)c1cc(C(c2cccnc2)N2CCN(CCO)CC2)cc(C(C)(C)C)c1O (centres undefined)	2.7	58.7*	-1.8	-0.1	-2.7	-8.1
COc1ccc(C(=O)NC(=S)NNC(=O)c2cnccn2)cc1OC	6.2	20.2	-3.7	-13.2	-0.7	90.5*
Nc1nc(Nc2ccccc2)nc(NCc2ccccc2)c1[N+](=O)[O-]	-1.3	.	-1.8	9.1	8.8	84.2*
CCCCCC(C)NC(=S)NC(=O)c1cc(S(=O)(=O)N2CCOCC2)ccc1C (centres undefined)	41.8*	-0.2	-3.6	-2.4	3.8	66.2*
CCC1C/C(=C/c2ccco2)C(=O)/C(=C/c2ccco2)C1 (centres undefined)	1.8	-20.9	30.4*	-8.4	-6.9	.
COc1ccc(N(CC(=O)N/N=C/c2ccccc2F)S(=O)(=O)c2ccccc2)cc1	.	.	.	-23.2	-8.2	17.7
CC1(C)Cc2c(sc(NC(=O)COc3cccc4ccccc34)c2C#N)C(C)(C)N1	-3.6	.	-6.0	-2.5	-0.9	71.9*
CCC(C)(C)c1ccc(Oc2ccc(N)cc2)cc1	15.4	79.7*	12.9	51.5	1.4	126.9*
CCOC(=O)N1CCC(NC(=O)c2cc(COc3ccccc3SC)on2)CC1	.	.	.	-22.1	-8.2	-7.1
O=C(NCCCc1ccccc1)C1CC1	.	.	.	.	.	8.9
O=C(/C=C/c1cccs1)Nc1cccc(NC(=O)/C=C/c2cccs2)n1	5.9	-45.3	1.6	-109.0	8.6	-180.9
COCc1cc(C)nc2sc(C(=O)NCCO)c(-n3cccc3)c12	3.8	25.1	1.9	-28.3	-0.7	15.3
Cc1ccc(OCC(=O)N/N=C\c2cn(Cc3ccccc3)c3ccccc23)cc1C	2.2	-19.6	-3.5	2.6	-7.2	76.1*
O=[N+]([O-])c1ccc(Nc2ccccc2)c2nonc12	.	.	.	-24.6	2.3	10.7
Cc1ccc(C)c(-n2nnnc2SCC(=O)NNC(=O)c2ccco2)c1	1.8	-14.1	2.4	-18.2	5.3	17.0
CC[N+]1(CC)CC2=Cc3c(ccc4ccccc34)C(C)C2C1 (centres undefined)	54.0*	.	62.8*	-26.1	2.2	-0.9
Cc1n[nH]c(C)c1C(=O)CC1(O)C(=O)N(Cc2ccccc2)c2ccc(Br)cc21 (centres undefined)	10.7	7.7	1.4	1.1	0.7	10.4
c1ccc(-c2cn(-c3ccccc3)c3[n+]2CCS3)cc1	62.9*	-4.6	69.4*	-7.7	-1.6	-3.1
O=C(COc1ccccc1-c1ccccc1)N/N=C/c1cccc2ccccc12	3.8	95.2*	2.5	5.3	12.3	75.3*
Cc1cc(C)nc(SCc2ccc(C(=O)NNC(=O)Nc3cccc(Cl)c3)cc2)n1	6.5	7.5	-0.6	-10.0	-1.0	23.9
CC(=O)Nc1ccc(S(=O)(=O)N2c3ccc(F)cc3CCC2C)cc1 (centres undefined)	.	.	.	.	.	7.3
Cc1ccc(NC2=CC(=O)C(=O)c3ccccc32)cc1	9.5	-30.4	3.8	-56.6	2.3	102.9*
CC(=O)Nc1ccc(N(C(=O)CNC(=O)c2ccco2)C(C(=O)NC2CCCC2)c2ccco2)cc1 (centres undefined)	.	.	.	-34.1	-2.3	-26.3
O=C(CC1C(=O)NCCN1Cc1ccccc1C(F)(F)F)NCCN1CCOCC1 (centres undefined)	.	.	.	-11.6	-1.8	4.5
